According to the supplement of paper PMC11732987, “Enantioselective OTUD7B fragment discovery through chemoproteomics screening and high-throughput optimisation” (Communications Chemistry, 2025):

Columns and labels:
Test in all cases: log2 ratio of Biotin-Ahx-Ub-VS probe labelling (fragment/DMSO); higher = less target engagement (more negative = stronger competition), active = hit call of the paper (q ≤ 0.05, log2 ratio ≤ -1)
Conditions in all cases: compound concentration: 200 uM; treatment time: 3 h
[1] = biological target: T1, USP19 (UniProt O94966)
T1 sequence (whole entry): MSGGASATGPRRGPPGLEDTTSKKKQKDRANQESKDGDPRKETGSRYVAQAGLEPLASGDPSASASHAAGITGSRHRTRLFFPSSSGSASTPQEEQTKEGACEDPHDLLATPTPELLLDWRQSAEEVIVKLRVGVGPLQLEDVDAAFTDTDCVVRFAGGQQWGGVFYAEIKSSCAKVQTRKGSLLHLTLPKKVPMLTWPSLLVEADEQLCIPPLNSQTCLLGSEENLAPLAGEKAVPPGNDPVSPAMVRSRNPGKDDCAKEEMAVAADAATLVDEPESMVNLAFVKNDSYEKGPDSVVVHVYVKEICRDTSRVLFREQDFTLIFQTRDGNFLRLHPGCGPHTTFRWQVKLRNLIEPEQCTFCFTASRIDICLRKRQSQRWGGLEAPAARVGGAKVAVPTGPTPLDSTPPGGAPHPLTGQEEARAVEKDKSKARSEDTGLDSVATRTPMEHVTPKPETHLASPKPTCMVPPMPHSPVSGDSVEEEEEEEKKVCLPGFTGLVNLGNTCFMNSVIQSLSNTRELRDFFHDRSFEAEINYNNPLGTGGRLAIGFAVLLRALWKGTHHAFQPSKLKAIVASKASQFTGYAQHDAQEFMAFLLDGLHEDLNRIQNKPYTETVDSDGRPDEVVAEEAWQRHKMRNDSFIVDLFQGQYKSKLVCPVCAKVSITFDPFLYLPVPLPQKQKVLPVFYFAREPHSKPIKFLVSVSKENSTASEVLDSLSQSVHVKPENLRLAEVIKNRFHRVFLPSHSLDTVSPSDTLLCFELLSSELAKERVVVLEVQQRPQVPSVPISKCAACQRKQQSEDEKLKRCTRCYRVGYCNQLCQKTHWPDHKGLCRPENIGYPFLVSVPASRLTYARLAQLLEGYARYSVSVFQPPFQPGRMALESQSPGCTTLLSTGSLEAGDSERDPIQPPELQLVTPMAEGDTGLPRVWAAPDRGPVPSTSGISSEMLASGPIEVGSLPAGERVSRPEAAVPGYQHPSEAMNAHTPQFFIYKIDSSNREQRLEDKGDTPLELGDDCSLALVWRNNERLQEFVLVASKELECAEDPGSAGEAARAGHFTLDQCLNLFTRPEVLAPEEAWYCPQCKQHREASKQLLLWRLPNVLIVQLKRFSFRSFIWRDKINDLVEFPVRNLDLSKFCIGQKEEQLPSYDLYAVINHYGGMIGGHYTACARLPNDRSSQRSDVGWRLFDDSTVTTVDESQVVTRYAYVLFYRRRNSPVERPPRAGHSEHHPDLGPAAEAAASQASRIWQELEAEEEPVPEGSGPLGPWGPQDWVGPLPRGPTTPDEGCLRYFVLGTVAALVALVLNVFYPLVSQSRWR
In short: (§1)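 Global-median-normalised Spectronaut label-free quantities were compared by unpaired t-test, and values are average log2 ratios of fragment over vehicle. Only proteins with ≥2 unique peptides were used. HEK293T lysate (495 µg per sample) was treated in triplicate with fragment at 200 µM or vehicle for 3 h and then with Biotin-Ahx-Ub-VS at 0.5 µM final for 1 h. Labelled DUBs were then NeutrAvidin-enriched, digested with LysC and trypsin, and run by diaPASEF LC-MS/MS.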

[2] = biological target: T2, USP22 (UniProt Q9UPT9)
T2 sequence (whole entry): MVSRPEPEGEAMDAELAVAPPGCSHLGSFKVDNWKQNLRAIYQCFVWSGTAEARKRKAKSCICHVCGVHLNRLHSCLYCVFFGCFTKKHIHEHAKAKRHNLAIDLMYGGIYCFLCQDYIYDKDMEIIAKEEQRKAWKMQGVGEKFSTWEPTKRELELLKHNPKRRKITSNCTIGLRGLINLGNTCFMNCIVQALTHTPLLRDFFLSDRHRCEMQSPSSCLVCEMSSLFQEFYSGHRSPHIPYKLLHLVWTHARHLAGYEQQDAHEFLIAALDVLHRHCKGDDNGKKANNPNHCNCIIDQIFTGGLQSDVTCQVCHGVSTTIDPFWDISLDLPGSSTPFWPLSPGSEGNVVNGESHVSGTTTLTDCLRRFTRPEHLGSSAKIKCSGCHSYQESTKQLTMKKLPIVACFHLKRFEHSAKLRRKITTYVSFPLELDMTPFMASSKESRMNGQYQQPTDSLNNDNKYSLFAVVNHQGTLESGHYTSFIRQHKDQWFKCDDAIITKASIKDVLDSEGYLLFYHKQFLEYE
In short: as §1

[3] = biological target: USP24 (UniProt Q9UPU5)
Sequence of USP24 (Q9UPU5 whole entry): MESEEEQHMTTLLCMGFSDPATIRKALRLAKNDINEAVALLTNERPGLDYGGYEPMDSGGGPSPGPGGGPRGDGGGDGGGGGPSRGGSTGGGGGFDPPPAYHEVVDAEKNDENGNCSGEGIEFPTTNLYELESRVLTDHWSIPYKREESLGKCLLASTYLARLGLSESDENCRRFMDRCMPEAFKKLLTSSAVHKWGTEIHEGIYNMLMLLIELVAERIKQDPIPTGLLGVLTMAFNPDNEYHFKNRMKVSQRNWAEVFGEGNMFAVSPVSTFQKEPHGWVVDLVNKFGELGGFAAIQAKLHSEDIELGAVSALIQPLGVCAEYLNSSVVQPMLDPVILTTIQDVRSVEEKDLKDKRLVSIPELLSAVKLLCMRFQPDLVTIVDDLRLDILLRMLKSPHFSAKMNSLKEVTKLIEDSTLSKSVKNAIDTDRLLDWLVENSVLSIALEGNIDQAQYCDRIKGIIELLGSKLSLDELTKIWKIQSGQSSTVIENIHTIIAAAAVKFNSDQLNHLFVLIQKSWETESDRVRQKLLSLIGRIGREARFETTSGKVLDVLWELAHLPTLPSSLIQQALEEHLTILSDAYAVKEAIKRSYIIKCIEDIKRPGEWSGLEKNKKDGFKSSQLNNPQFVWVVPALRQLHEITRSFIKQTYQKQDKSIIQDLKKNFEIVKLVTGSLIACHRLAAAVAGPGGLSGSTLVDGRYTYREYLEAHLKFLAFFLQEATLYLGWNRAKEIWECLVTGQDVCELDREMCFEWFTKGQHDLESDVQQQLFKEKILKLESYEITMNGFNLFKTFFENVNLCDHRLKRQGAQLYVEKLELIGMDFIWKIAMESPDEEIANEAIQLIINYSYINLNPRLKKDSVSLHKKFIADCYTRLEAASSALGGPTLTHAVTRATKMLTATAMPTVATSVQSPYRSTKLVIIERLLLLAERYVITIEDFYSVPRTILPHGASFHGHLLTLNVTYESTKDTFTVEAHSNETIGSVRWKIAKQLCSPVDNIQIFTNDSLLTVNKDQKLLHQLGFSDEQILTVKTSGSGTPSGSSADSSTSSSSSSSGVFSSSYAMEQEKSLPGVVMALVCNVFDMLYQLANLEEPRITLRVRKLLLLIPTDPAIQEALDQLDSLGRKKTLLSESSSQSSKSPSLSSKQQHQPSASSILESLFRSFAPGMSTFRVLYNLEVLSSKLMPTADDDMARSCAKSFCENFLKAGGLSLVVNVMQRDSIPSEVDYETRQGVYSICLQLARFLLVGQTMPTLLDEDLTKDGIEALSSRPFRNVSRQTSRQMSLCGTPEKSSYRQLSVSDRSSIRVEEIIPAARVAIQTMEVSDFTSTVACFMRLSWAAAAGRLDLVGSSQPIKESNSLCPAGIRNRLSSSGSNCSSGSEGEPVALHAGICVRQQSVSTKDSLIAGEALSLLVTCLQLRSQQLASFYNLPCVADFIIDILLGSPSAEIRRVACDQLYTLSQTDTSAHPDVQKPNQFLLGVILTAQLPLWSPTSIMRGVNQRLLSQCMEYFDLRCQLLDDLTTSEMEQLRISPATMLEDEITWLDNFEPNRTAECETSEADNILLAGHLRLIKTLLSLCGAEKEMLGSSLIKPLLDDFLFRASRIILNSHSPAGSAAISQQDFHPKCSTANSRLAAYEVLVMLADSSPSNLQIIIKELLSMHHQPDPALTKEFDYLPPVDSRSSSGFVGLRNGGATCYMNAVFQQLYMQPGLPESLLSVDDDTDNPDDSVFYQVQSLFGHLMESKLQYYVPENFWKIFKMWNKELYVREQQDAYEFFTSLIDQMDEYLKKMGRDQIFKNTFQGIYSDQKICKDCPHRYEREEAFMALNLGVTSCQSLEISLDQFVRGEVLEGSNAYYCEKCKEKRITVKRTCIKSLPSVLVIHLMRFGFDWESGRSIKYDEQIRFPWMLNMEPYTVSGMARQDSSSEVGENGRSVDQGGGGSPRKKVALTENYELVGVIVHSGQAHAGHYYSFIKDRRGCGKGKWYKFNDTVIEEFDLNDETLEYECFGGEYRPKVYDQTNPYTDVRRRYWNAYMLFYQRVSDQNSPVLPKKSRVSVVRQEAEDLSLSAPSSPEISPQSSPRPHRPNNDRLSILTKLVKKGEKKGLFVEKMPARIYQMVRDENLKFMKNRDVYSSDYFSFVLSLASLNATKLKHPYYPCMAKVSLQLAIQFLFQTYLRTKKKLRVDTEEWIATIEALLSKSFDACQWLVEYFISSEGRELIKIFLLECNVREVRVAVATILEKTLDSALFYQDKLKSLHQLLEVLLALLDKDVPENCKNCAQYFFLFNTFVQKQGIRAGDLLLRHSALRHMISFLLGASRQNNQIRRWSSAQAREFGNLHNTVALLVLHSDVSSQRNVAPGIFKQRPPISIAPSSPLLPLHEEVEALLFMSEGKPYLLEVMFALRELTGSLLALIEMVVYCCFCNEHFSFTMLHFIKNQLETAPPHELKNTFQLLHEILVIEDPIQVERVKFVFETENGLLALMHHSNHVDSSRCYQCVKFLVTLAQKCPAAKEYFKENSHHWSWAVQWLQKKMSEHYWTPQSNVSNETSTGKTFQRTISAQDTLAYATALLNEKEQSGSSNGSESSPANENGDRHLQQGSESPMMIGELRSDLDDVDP
In short: as §1

[4] = biological target: T3, USP25 (UniProt Q9UHP3)
T3 sequence (whole entry): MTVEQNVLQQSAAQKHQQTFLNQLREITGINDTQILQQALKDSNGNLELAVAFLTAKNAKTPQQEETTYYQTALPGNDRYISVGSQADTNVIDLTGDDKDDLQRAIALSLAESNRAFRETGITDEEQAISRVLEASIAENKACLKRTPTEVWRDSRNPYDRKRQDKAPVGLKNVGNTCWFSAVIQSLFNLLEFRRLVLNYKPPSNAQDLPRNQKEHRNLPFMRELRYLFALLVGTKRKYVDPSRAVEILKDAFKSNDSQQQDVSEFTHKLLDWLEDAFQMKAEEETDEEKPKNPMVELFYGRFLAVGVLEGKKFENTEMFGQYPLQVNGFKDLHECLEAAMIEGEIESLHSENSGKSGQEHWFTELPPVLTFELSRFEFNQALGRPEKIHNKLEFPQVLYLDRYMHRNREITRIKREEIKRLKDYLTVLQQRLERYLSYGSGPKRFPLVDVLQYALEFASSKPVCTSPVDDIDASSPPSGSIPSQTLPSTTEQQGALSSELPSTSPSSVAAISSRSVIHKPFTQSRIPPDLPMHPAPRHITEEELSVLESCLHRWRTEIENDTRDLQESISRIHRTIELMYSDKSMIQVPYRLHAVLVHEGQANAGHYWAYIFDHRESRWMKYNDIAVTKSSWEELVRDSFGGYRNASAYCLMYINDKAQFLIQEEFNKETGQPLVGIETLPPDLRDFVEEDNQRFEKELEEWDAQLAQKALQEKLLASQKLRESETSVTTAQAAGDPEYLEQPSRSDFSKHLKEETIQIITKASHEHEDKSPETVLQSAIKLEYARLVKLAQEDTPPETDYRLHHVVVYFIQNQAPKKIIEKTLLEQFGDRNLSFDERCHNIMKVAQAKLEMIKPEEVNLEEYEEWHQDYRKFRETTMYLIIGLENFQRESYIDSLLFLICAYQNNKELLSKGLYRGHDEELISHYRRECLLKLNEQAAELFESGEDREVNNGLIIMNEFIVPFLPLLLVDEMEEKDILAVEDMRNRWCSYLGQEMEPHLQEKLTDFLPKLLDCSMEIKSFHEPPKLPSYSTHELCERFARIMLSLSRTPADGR
In short: as §1

[5] = biological target: T4, USP28 (UniProt Q96RU2)
T4 sequence (whole entry): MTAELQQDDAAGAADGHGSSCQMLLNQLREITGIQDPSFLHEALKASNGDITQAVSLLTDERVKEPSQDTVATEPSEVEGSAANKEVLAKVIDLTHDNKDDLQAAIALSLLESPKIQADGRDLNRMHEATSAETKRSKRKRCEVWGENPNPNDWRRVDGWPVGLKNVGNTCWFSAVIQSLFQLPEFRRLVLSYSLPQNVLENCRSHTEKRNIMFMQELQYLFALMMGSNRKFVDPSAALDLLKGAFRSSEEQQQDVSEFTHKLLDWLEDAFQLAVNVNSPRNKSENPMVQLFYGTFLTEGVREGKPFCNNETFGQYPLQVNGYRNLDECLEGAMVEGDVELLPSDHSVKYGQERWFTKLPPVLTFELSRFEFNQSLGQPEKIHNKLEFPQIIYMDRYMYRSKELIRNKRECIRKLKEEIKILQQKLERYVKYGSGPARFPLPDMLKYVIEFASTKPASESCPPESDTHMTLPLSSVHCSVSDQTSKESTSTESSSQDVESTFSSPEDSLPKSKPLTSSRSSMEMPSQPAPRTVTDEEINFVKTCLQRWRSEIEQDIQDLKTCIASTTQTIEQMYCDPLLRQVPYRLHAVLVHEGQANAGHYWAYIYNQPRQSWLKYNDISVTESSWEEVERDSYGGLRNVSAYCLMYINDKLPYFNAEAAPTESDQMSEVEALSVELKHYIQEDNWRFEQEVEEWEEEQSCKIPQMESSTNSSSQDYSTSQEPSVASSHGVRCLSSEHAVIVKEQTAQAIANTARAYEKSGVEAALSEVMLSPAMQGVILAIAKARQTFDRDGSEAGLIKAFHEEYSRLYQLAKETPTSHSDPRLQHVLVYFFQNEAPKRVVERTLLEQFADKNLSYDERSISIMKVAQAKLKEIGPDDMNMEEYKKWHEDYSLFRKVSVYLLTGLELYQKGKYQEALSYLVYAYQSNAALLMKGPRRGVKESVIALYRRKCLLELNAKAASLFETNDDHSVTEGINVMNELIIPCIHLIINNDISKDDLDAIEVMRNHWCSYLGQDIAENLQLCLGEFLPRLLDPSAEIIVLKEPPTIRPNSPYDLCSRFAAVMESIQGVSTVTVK
In short: as §1

Measured: log2 ratio of Biotin-Ahx-Ub-VS probe labelling

COc1cccc(CN(C)C(=O)CCl)c1
inactive: [1] -0.352 | [2] -0.426 | [3] -0.497 | [4] -0.669 | [5] -0.772
